Screening results as filed in PubChem BioAssay.
MLL AF4-AF9 inh: MLL-AF4/AF9 protein interaction inhibition; P42568; AlphaScreen, biotin-AF4 peptide binding to FLAG-AF9; inhibition, % at 10 µM; 350,000 compounds, 0.47% hits;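 active means every replicate reaching a set inhibition limit, whatever the replicate mean, cut at about 25% in these data; inconclusive means mean inhibition reaches that limit but some replicates miss it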;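 further: 0% = plate neutral control median and 100% = total signal loss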
DENV2 CPE rescue: DENV2-induced cell death inhibition. DENV2-infected cells, cytopathic effect rescue, plate reader. CPE inhibition, % at 9.99 µM. 350,000 compounds, 1.7% hits. AID 651640; in the data active means CPE inhibition above about 20%, passing the limit was not always enough; inconclusive means no clear call, values can overlap the other calls; tested in BHK-21 cells;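 further: 0% = median of neutral control wells and 100% = median of positive control wells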
dFosB activator: activators of mouse delta FosB homodimer | P13346 | purified delta FosB, TAMRA-CDK5 oligo fluorescence polarization; percent of positive-control signal above neutral wells | activation, % at 25 µM | 340,000 compounds, 0.99% hits;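 active means mean activation above about 17%, with every replicate also reaching it, limit read from the data, passing the limit was not always enough; inconclusive means only one of the two conditions met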
RAD54 inh: RAD54 (human) branch migration inhibition | Q92698 | inhibition, % at 10.4 µM | 360,000 compounds, 0.14% hits | RAD54 Holliday junction branch migration, FAM/BHQ fluorescence | AID 602329;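 active means mean normalized replicate activity at least 40 and at least half of replicates scoring 40 or more; inconclusive means only one of the two criteria met; inactive means mean below 40 and under half of replicates reaching 40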;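 further: 0% = median of neutral control wells and 100% = median of positive control wells; inhibitors cause a drop in the FAM fluorescence signal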
GSIS activator: GLuc luminescence reporter in INS-1E cells, primary screen for activators of glucose-dependent secretion of insulin. INS-1E GLuc reporter insulin secretion, 2-3 h. activation, % at 16.6 µM. 370,000 compounds, 0.61% hits. AID 743287;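 active means lowest replicate activation of at least 40%, so every replicate reaches that level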;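 further: 0% = median of neutral control wells and 100% = median of IBMX positive control wells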
RAD52 inh: RAD52 (human) annealing inhibition; 360,000 compounds, 0.46% hits; recombinant RAD52 DNA annealing, FRET fluorescence; inhibition, % at 18.7 µM; P43351;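 active means every replicate showing at least 50% inhibition; inconclusive means mean inhibition at least 50% but not in every replicate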
Target sequence (P43351 whole entry, looked up): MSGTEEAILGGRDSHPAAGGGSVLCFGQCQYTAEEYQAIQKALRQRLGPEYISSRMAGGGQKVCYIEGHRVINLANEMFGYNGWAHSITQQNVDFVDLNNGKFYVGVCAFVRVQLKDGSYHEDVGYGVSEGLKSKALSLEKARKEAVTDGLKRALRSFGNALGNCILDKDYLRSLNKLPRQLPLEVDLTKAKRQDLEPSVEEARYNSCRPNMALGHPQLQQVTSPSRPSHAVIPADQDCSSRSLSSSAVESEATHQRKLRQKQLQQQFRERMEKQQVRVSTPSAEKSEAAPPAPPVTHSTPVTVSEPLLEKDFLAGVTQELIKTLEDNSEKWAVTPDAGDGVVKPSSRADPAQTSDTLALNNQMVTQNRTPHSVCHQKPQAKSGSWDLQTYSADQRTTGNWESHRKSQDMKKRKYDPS
* hit, by the source's call; ? = inconclusive; . = no result given. Only some compounds are listed: those with a hit (about 3.1% of all), similar ones and a draw of the others.

SMILES | MLL AF4-AF9 inh | DENV2 CPE rescue | dFosB activator | RAD54 inh | GSIS activator | RAD52 inh
C/C(=N\NC(=O)c1nnn(-c2nonc2N)c1-c1ccccc1)c1ccccc1O | -7.3 | 4.5 | 33.3* | -2.7 | -3.7 | -19.5
CNC(=O)C(=O)NCC1OCCCN1S(=O)(=O)c1ccc(F)cc1C (stereo not drawn) | -3.5 | 2.1 | -0.5 | 6.5 | 44.3* | -2.6
Cc1cc(C(=O)Nc2cccc3c2O[C@H](CN(C)C(=O)NC(C)C)[C@H](C)CN([C@@H](C)CO)C3=O)n(C)n1 | 0.4 | 4.6 | . | -16.0 | 11.4 | 17.2
C[C@H](CO)N1C[C@H](C)[C@H](CN(C)Cc2ccc(-c3ccccc3)cc2)Oc2ccc(NC(=O)Nc3cccc4ccccc34)cc2C1=O | 2.8 | 25.1* | . | -7.4 | -7.3 | -2.7
C[C@@H]1CN([C@H](C)CO)C(=O)Cc2cc(NC(=O)C3CCCCC3)ccc2O[C@@H]1CN(C)Cc1ccccc1 | 2.6 | -7.3 | . | -15.0 | -8.6 | 9.2
CN(C)CC(=O)N1[C@@H]2Cn3c(cccc3=O)[C@H]1[C@@H](C(=O)NCc1ccccc1)[C@@H]2CO | -16.8 | 5.0 | . | 15.3 | 5.2 | 10.0
[O-]/[N+](=C\c1ccc(F)cc1)c1ccccc1 | . | . | 0.0 | -1.1 | 58.1* | .
O=C(Cc1ccncc1)NCC[C@@H]1CC[C@H](NC(=O)C2CC2)[C@@H](CO)O1 | -0.9 | 11.0 | . | -3.4 | 11.2 | -31.1
Cc1c(CCOC(=O)C23CC4CC(CC(C)(C4)C2)C3)sc[n+]1CC(=O)c1ccccc1 | 13.5 | -1.6 | -5.1 | 20.1 | . | 41.9
CN(C)C(=O)c1cccc(-c2ccc3c(c2)[C@H]2[C@H](CCN2C(=O)Cc2ccccc2)[C@@H](CO)N3)c1 | -1.3 | -8.7 | . | 0.6 | -13.9 | -6.6
CO[C@H]1CN(C)C(=O)c2cc(NS(=O)(=O)c3ccc(Cl)cc3)ccc2OC[C@@H](C)N(C(=O)NC(C)C)C[C@@H]1C | . | . | . | . | -2.6 | .
COc1ccc(S(=O)(=O)Nc2ccc3c(c2)C(=O)N([C@@H](C)CO)C[C@@H](C)[C@@H](CN(C)C(=O)Nc2c(C)noc2C)OCCCC[C@H](C)O3)cc1 | 0.0 | 4.1 | . | -10.9 | -5.3 | -0.2
C[C@@H]1CN([C@H](C)CO)S(=O)(=O)c2ccc(Br)cc2O[C@H]1CN(C)C(=O)CN(C)C | -1.0 | -6.4 | . | 7.2 | -6.4 | -7.7
COc1ccc(CNC(=O)CCCn2c(=O)c3cccn3c3cccnc32)cc1 | -3.0 | -3.8 | . | -0.9 | 14.5 | -28.2
COc1cccc(CNC(=O)C[C@H]2C=C[C@H](NC(=O)C3CCC3)[C@@H](CO)O2)c1 | . | . | . | . | 3.2 | .
CN1CCN(NC(=O)c2cccc(S(=O)(=O)N3CCCCCC3)c2)CC1 | -7.0 | -10.2 | -7.6 | -2.4 | 58.1* | -6.7
C[C@@H]1CCCCO[C@@H](CN(C)CC2CC2)[C@H](C)CN([C@H](C)CO)C(=O)c2cc(NC(=O)Nc3ccc4c(c3)OCO4)ccc2O1 | ? | ? | . | 10.5 | -0.8 | 33.1
C[C@@H]1CN([C@H](C)CO)C(=O)c2cc(N(C)C)ccc2O[C@@H]1CN(C)Cc1ccc(Cl)c(Cl)c1 | 27.9* | -5.8 | . | -16.4 | -25.5 | 15.6
Cc1cc(C)c2c(C)nn(C3CCCCC3)c2n1 | . | . | -2.9 | . | 71.0* | .
COc1ccc(CN(C)C[C@H]2Oc3c(NS(C)(=O)=O)cccc3C(=O)N([C@@H](C)CO)C[C@H]2C)cc1 | -0.4 | 4.3 | . | -2.4 | 4.3 | -14.6
Cc1ccc(C)c(NC(=O)C(OC(=O)c2ccc(NC(=O)CC#N)cc2)c2ccccc2)c1 (stereo not drawn) | -0.2 | -6.4 | 5.5 | -16.0 | 5.2 | -20.8
C[C@@H]1CN([C@@H](C)CO)C(=O)c2cc(-c3ccccc3)cnc2O[C@@H]1CN(C)Cc1ccccn1 | -18.5 | -7.9 | . | 8.4 | 11.2 | 3.9
CCCCN(CC)C(=S)Nc1ccc2nc(N3CCN(C)CC3)cc(C)c2c1 | -82.1 | 2.4 | 6.1 | 45.5 | -10.5 | 34.4
COc1cc(OC)cc(C(=O)NCc2ccc3c(c2)OCO3)c1 | 0.3 | 29.4* | -2.4 | 2.9 | 13.1 | -0.1
CC(C)(C)c1ccc(C(=O)Nc2ccc3c(c2)C(=O)NC3=O)cc1 | -5.6 | 58.1* | 3.0 | -5.0 | 1.0 | 4.7
SMILES | MLL AF4-AF9 inh | DENV2 CPE rescue | dFosB activator | RAD54 inh | GSIS activator | RAD52 inh
CC(C)c1ccc(Nc2ncc3c(n2)CCN(C(=O)Nc2ccc(F)c(Cl)c2)C3)cc1 | 0.8 | 20.1* | . | -10.9 | -11.9 | -47.2
O=C(Nc1cccnc1)c1cc(-c2cccnc2)nc2ccc(Br)cc12 | -0.8 | -9.5 | -22.3 | . | 2.0 | -14.2
Cc1ccc(CC(=O)Nc2cccc(C(=O)Nc3c(C)n(C)n(-c4ccccc4)c3=O)c2)cc1C | 0.0 | 30.5* | . | -9.2 | -15.7 | -13.2
O=C(O)COc1ccccc1-c1ccccc1 | -5.9 | -12.5 | -8.6 | -7.3 | 40.8* | -18.3
COc1ccc(S(=O)(=O)N[C@H]2CC[C@H](CC(=O)NCCc3ccccc3)O[C@H]2CO)cc1 | -1.7 | 5.5 | . | -0.4 | -1.4 | 1.7
CCCCCn1c(SCC(=O)OC)nc2c1c(=O)[nH]c(=O)n2C | -12.9 | -5.8 | -3.4 | 2.6 | 68.5* | -3.9
N#Cc1ccc(-c2ccc3c(c2)[C@@H]2[C@@H](CCN2S(=O)(=O)c2cccc(F)c2)[C@@H](CO)N3)cc1 | 1.2 | -9.8 | . | 2.3 | 23.3 | -8.3
COc1ccc(CNC(=O)Nc2ccc3c(c2)c(=O)n(C)n3Cc2cc(C)cc(C)c2)cc1 | -13.9 | 32.2* | . | 0.6 | 11.0 | -6.1
Cc1ccc(-c2nnc(N3CCN(C(=O)CN4C(=O)c5ccccc5C4=O)CC3)c3ccccc23)cc1 | . | . | -5.4 | 2.7 | 52.9* | .
Cc1ccccc1-c1ccc([C@@H]2[C@@H](CO)N3C(=O)CN(C(=O)Nc4ccc(F)cc4)C[C@@H]23)cc1 | 0.9 | 3.9 | . | . | -16.1 | -16.6
O=C(C1CCCCC1)N1CCC2CC1c1cc(N3CCCCC3)ccc12 (stereo not drawn) | 4.8 | 7.3 | . | -10.9 | . | -107.0
O=C(C[C@H]1CC[C@H]2[C@@H](COC[C@H](O)CN2Cc2cccc(C(F)(F)F)c2)O1)NCc1ccc(Cl)cc1 | 3.8 | ? | . | -3.8 | -8.8 | 4.6
CNC[C@@H]1Oc2ccc(NC(=O)C3CC3)cc2C(=O)N([C@H](C)CO)C[C@H]1C | -0.1 | 0.7 | . | 3.5 | 35.7 | -6.6
O=C(C[C@H]1CC[C@@H](NC(=O)Nc2ccc3c(c2)OCO3)[C@@H](CO)O1)NCCCN1CCOCC1 | . | . | . | . | 2.4 | 1.6
Cc1ccc2ccc(C(Nc3ccccn3)c3ccccc3)c(O)c2n1 (stereo not drawn) | ? | 15.6 | 1.9 | -5.6 | . | -4.5
O=C(C1CCOCC1)N1CC(=O)N2[C@H](C1)[C@@H](c1ccc(-c3ccccc3F)cc1)[C@@H]2CO | -1.4 | 23.0* | . | . | 14.3 | -4.9
COCC#Cc1cnc2c(c1)C(=O)N([C@@H](C)CO)C[C@H](C)[C@@H](CN(C)C(=O)c1ccc(F)cc1)O2 | -4.3 | 9.6 | . | 1.1 | 64.2 | -8.4
